Data published in PubChem BioAssay AID651789 (National Center for Advancing Translational Sciences (NCATS), 2012).
Records with an inconclusive call do not appear. Activity calls are given as the source filed them. Calls come from the whole dose curve; as a rule, active = well fitted inhibition curve with a large enough effect; inconclusive = small, poorly fitted or top-dose-only effect; inactive = no such curve, though single readings can be large or run the other way.

Assay: Acumen qHTS Assay for Inhibitors of the mTORC1 Signaling Pathway in WT MEF Cells: Hit Validation; note: nearly all actives have a fitted effect of over 60% in size;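 for activity change, negative = inhibition: phospho-rpS6 Ser235/236 immunofluorescence normalised to propidium iodide cell stain; percent of cells above a cutoff set by 7.5 nM rapamycin treated wells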
Conditions: Acumen imaging; series mostly up to 37.3 µM; activity change, negative = inhibition: at the top concentration
Summary of the method: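 Read-out is immunofluorescent phospho-rpS6 (Ser235/236) normalised to PI-stained cell number, reported as % active cells using a 7.5 nM rapamycin threshold. Cells: WT or Tsc2-/-, p53-/- MEFs, compound-exposed 24 h at 37C; PI count also tracks viability.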
Potency is the fitted concentration of half-maximal effect.

Activity change, negative = inhibition, inactive:
Cc1ccc(C(C)C)c(OCC(=O)Nc2cc(-c3nc4ccccc4[nH]3)ccc2C)c1 -2.29%
CCc1ccc(NC(=O)Cn2nc(C(F)(F)F)c3c2CCCC3)cc1 -2.61%
CCOC(=O)Cc1ccc(NC(=O)n2ncc3cc(Cl)ccc32)cc1 15.1%
CC1=C(C(=O)OC2CCCC2)C(c2ccccc2Cl)CC(=O)N1 (stereo not given) -20.9%
COC(=O)c1cc2sc(C)cc2n1Cc1ccccc1 -15.3%
CCOc1cc(C2CC(=O)Nc3cc4c(cc32)OCCO4)ccc1O (stereo not given) 28.2%
O=C(NCc1ccc(Cl)cc1)C(=O)NCC(c1cccs1)S(=O)(=O)c1ccc(Cl)cc1 (stereo not given) -6.18%
CCSc1oc(-c2ccc(F)cc2)nc1S(=O)(=O)c1ccc(C)cc1 -16.5%
COc1cc(Br)ccc1C1C(C(=O)Nc2ccc(C)cc2C)=C(C)Nc2nnnn21 (stereo not given) -23.5%
CN(Cc1ccccc1)C(=O)CSc1c2c(nc3ccc(Cl)cc13)CCCC2 -27.7%
Cn1nnnc1SCCCNCc1cccc(OCc2ccc(Cl)cc2)c1 88%
CCOc1ccccc1NC(=O)c1cn(C2CCCC2)c(=O)c2c1c1ccccc1n2C -1.67%
Cc1ccc(NC(=O)CSc2ncc3c(n2)-c2ccccc2N(C)S3(=O)=O)c(Cl)c1 -9.36%
CCc1ccc(NC(=O)C2CCCN(S(=O)(=O)c3cccc4cccnc34)C2)cc1 (stereo not given) -27%
COc1ccc(CCCc2nnc(SCC(=O)Nc3ccc(OC)cc3)o2)cc1 9.53%
Cc1nn(CC(=O)N2CCN(c3ccccc3F)CC2)c(=O)c2cccn12 26.1%
NC(N)=NC(=O)c1nc(Cl)c(N)nc1N -21.2%
COc1cc2ncnc(Nc3ccc(F)c(Cl)c3)c2cc1OCCCN1CCOCC1 -26.5%
COc1cccc(/C=C(\C#N)c2nc3ccc(C)cc3[nH]2)c1 -27.4%
COc1ccc(-c2nc(CCNC(=O)c3c(F)cccc3Cl)cs2)cc1 2.92%
CC(C)c1ccc(C2Sc3ccccc3NC3=C2C(=O)c2ccccc23)cc1 (stereo not given) -17.9%
NC(=O)c1ccc(-c2nc(-c3ccc4c(c3)OCO4)c(-c3ccccn3)[nH]2)cc1 15.3%
COc1cc(C(=O)n2nc(C)c(Sc3ccc(Cl)cc3)c2C)cc(OC)c1OC 30.6%
Cc1ccc(CN(Cc2ccco2)C(=O)c2cccc(C)c2)cc1 8.98%
CCOc1ccc(S(=O)(=O)Nc2ccc(OC)c(Cl)c2)c2cccnc12 -2.29%
O=C(CN1C(=O)C(c2ccc(F)cc2)=NC12CCCCCC2)Nc1ccccc1Cl 6.65%
Nc1nnc(SCC(=O)Nc2cccc(F)c2)s1 39.6%
CC(C)CCNc1nc(Nc2ccccc2)c2cnn(C)c2n1 3.05%
COc1ccc(S(=O)(=O)N(Cc2nc(-c3cccc(C)c3)no2)C2CCCCC2)cc1 7.2%
CCCCN(CC)CCNC(=O)C1CCN(c2nnc(C)c3c(C)n(-c4ccc(C)cc4)nc23)CC1 49.9%
CCOC(=O)c1c(NC(=O)COc2ccc(OC)cc2)sc(C(=O)N(CC)CC)c1C 8.8%

Potency, active:
CCN(CC)CCn1c(=N)n(CCOc2ccccc2Cl)c2ccccc21 9.27 µM
CCC1=Nc2cc(C(=O)NC3CCCC3)ccc2Sc2ccc(Cl)cc21 2.07 µM
COC(=O)c1ccccc1NC(=O)c1nc(S(=O)(=O)Cc2cccc(C)c2)ncc1Cl 5.21 µM
Cc1ccc(Nc2nc(C(N)=O)c(NC(=O)c3ccccc3Br)s2)cc1 3.69 µM
O=C(Cn1c(=O)c2ccccc2n(CC(=O)Nc2ccc(Cl)cc2)c1=O)NCCc1ccccc1 14.7 µM
C=CCNC1=C2C[C@@H](C)C[C@H](OC)[C@H](O)[C@@H](C)/C=C(\C)[C@H](OC(N)=O)[C@@H](OC)/C=C\C=C(/C)C(=O)NC(=CC1=O)C2=O 0.515 µM
COc1cc(OC)c(NC(=O)Nc2ccc3c(c2)N(C)C(=O)c2ccccc2S3)cc1Cl 5.21 µM
Cc1cccc(CS(=O)(=O)c2ncc(Cl)c(C(=O)NCc3ccccc3)n2)c1 13.1 µM
Cc1ccc(C)c(Cn2c3ccccc3c3cnn(CC(=O)NC(C)CCc4ccccc4)c(=O)c32)c1 (stereo not given) 18.5 µM
